{"source": "PubChem BioAssay AID489025", "about": "(Southern Research Specialized Biocontainment Screening …, 2010)", "note": "Out of some 2,300 compounds screened, about 790 (34%) were called active. No rule for the calls is given here. The list shows a part of the results. Results with a measured potency or affinity are listed apart."}
{"test": "THP-1 cell cytotoxicity, dose response, cytotoxicity control for non-replicating M. tuberculosis project (AID 489025)", "conditions": "THP-1 cell viability; series mostly up to 40 µM"}
{"smiles": "Cc1cc(C)cc(OC(=O)CCN2C(=O)c3ccccc3C2=O)c1", "outcome": "inactive"}
{"smiles": "O=C1c2ccccc2C(=O)N1CCOc1ccc(F)cc1", "outcome": "inactive"}
{"smiles": "COc1cccc2cc(C(=O)c3ccc([N+](=O)[O-])cc3)oc12", "outcome": "inactive"}
{"smiles": "O=C(c1ccc([N+](=O)[O-])o1)N1CCN(c2nc3ccc(F)cc3s2)CC1", "outcome": "inactive"}
{"smiles": "C=CC[n+]1ccn(-c2nc3ccccc3nc2[N-]S(=O)(=O)c2cccs2)c1", "outcome": "inactive"}
{"smiles": "CCCCCCNC(=O)c1ccc(Br)o1", "outcome": "inactive"}
{"smiles": "CC(=O)CCC1CC(c2ccc(Cl)cc2)=NO1", "note": "(stereo unspecified)", "outcome": "inactive"}
{"smiles": "Cc1c(Cl)cccc1NC(=O)C(=O)NNC(=O)c1ccccc1F", "outcome": "inactive"}
{"smiles": "CCOC(=O)c1c(NC(=O)COC(=O)c2ccccn2)sc2c1CCC2", "outcome": "inactive"}
{"smiles": "O=C(Nc1nnc(-c2cc(Cl)ccc2Cl)o1)C1=COCCO1", "outcome": "inactive"}
{"smiles": "O=C(CCN1C(=O)S/C(=C\\c2ccc(F)cc2)C1=O)Nc1ccc(C(=O)O)c(O)c1", "outcome": "inactive"}
{"smiles": "O=C(NNC(=O)c1ncc(Cl)c(Cl)c1Cl)c1ccc(F)cc1", "outcome": "inactive"}
{"smiles": "CC1CCN(CCOCCSc2ccc(Cl)cc2)CC1", "outcome": "inactive"}
{"smiles": "COc1ccc2cc(C(=O)NCc3ccccc3)c(=O)oc2c1", "outcome": "inactive"}
{"smiles": "O=C(CCC1CCCC1)NCc1ccccn1", "outcome": "inactive"}
{"smiles": "COc1ccc(NC(=O)COc2ccc3c(c2)CCC3)cc1", "outcome": "inactive"}
{"smiles": "Cc1ccc(C2=N/C(=C\\c3cccnc3)C(=O)O2)cc1", "outcome": "inactive"}
{"smiles": "O=C1OC(/C=C/c2ccccc2)=NC/1=C\\c1cccnc1", "outcome": "inactive"}
{"smiles": "Cn1c(=O)c(Oc2ccc(Cl)cc2)c(O)c2ccccc21", "outcome": "inactive"}
{"smiles": "C=CCn1c(=O)c(C(=O)Nc2cccnc2)c(O)c2ccccc21", "outcome": "inactive"}
{"smiles": "Cc1cccnc1NC(=O)c1c(O)c2ccccc2n(C)c1=O", "outcome": "inactive"}
{"smiles": "CCn1c(=O)c(C(=O)Nc2ncccc2C)c(O)c2ccccc21", "outcome": "inactive"}
{"smiles": "COc1cc(C2C3=C(CC(C)(C)CC3=O)OC(N)=C2[N+](=O)[O-])ccc1O", "note": "(stereo unspecified)", "outcome": "inactive"}
{"smiles": "CCCCOc1ccc(CSCCN)cc1Cl", "outcome": "inactive"}
{"smiles": "O=C1N(c2ccc3c(c2)OCCO3)C(c2ccccc2)C1(F)F", "note": "(stereo unspecified)", "outcome": "inactive"}
{"smiles": "NC(=O)COc1ccc2cc(-c3ccc(F)cc3)c(=O)oc2c1", "outcome": "inactive"}
{"smiles": "Cc1n[nH]c(=S)n1/N=C/c1ccc(OCc2ccc(Cl)cc2Cl)cc1", "outcome": "inactive"}
{"smiles": "CN1CCC(O)(c2cccs2)C(C(=O)c2cccs2)C1", "note": "(stereo unspecified)", "outcome": "inactive"}
{"smiles": "CC1CCN(C(=O)C2COc3ccccc3O2)CC1", "note": "(stereo unspecified)", "outcome": "inactive"}
{"smiles": "CCCn1c(=O)c(C(=O)N/N=C/c2ccccc2F)c(O)c2ccccc21", "outcome": "inactive"}
{"smiles": "C/C(=N\\Nc1nc2ccccc2[nH]1)c1ccc(N2CCOCC2)cc1", "outcome": "inactive"}
{"smiles": "CCCCN(C/C=C/c1ccccc1OC)Cc1ccccc1", "outcome": "inactive"}
{"smiles": "COc1ccc(N2C(=O)CC(Sc3nc4ccccc4s3)C2=O)cc1OC", "note": "(stereo unspecified)", "outcome": "inactive"}
{"smiles": "CCOc1cccc2cc(C(=O)NC(C)c3ccccc3)c(=N)oc12", "note": "(stereo unspecified)", "outcome": "inactive"}
{"smiles": "O=C(COc1cccc2ccccc12)Nc1ccc(Cl)cc1C(=O)O", "outcome": "inactive"}
{"smiles": "O=C(NCc1cccs1)c1cc(-c2ccc(O)cc2)on1", "outcome": "inactive"}
{"smiles": "O=C(OCC(=O)N1CCCCC1)c1cc2ccccc2cc1O", "outcome": "inactive"}
{"smiles": "Cc1cccc(NC(=O)CO/N=C/c2ccc3c(c2)OCO3)c1", "outcome": "inactive"}
{"smiles": "O=C(CN1CCN(c2ccc([N+](=O)[O-])cc2)CC1)Nc1ccccn1", "outcome": "inactive"}
{"smiles": "O=C(NCc1cccs1)c1ccc(Br)o1", "outcome": "inactive"}
{"smiles": "O=C(Nc1ncccn1)c1ccc([N+](=O)[O-])o1", "outcome": "inactive"}
{"smiles": "Cc1csc(NC(=O)c2cc([N+](=O)[O-])cc([N+](=O)[O-])c2)n1", "outcome": "inactive"}
{"smiles": "COc1cccc(COC(=O)c2sc3nc4n(c(=O)c3c2C)CCC4)c1OC", "outcome": "inactive"}
{"smiles": "O=C(N/N=C/c1ccc(OC(=O)c2ccco2)cc1)c1ccccn1", "outcome": "inactive"}
{"smiles": "O=C(Nc1ccc(-c2nc3ccccc3c(=O)o2)cc1)c1ccco1", "outcome": "inactive"}
{"smiles": "CC(C)(C)/C(O)=C/c1nc2ccccc2oc1=O", "outcome": "inactive"}
{"smiles": "O=C1N/C(=N\\c2ccccn2)SC1Cc1ccc(Cl)cc1", "note": "(stereo unspecified)", "outcome": "inactive"}
{"smiles": "COc1ccc(/C(=N/O)C(C)(C)NO)cc1", "outcome": "inactive"}
{"smiles": "CO/N=C/CC(=O)c1ccc(OC)cc1", "outcome": "inactive"}
{"smiles": "Cc1cc2nc(CSc3ccc(Cl)cc3)cc(=O)n2[nH]1", "outcome": "inactive"}
{"smiles": "CSCCC(=O)N1CCCC(N2CCN(c3cccc(C(F)(F)F)c3)CC2)C1", "note": "(stereo unspecified)", "outcome": "inactive"}
{"smiles": "CCC(C)c1ccc(OCCn2ccnc2)cc1", "note": "(stereo unspecified)", "outcome": "inactive"}
{"smiles": "C/C(=C\\C(=O)c1ccncc1)Nc1ccccc1O", "outcome": "inactive"}
{"smiles": "CCOC(=O)c1ccc(NC(=O)CCSCCc2ccccn2)cc1", "outcome": "inactive"}
{"smiles": "Cc1ccc(OCCCCc2c(C)n[nH]c2C)cc1", "outcome": "inactive"}
{"smiles": "CC1CCc2c(sc3nc(CSc4ncn[nH]4)[nH]c(=O)c23)C1", "note": "(stereo unspecified)", "outcome": "inactive"}
{"smiles": "CC1CC(C)CN(CCOCCSc2ccc(Cl)cc2)C1", "note": "(stereo unspecified)", "outcome": "inactive"}
{"smiles": "Cc1cc(Cl)ccc1NNC(=O)c1cccs1", "outcome": "inactive"}
{"smiles": "O=C(c1ccccc1)c1nc[nH]c1C(=O)Nc1ccccc1", "outcome": "inactive"}
{"smiles": "CN(C)CCC(=O)N1c2ccccc2Sc2ccc(Cl)cc21", "outcome": "inactive"}
{"smiles": "O=S1(=O)N=C(N/N=C/C=C/c2ccccc2)c2ccccc21", "outcome": "inactive"}
{"smiles": "COc1ccc(OCc2n[nH]c(=S)o2)cc1", "outcome": "inactive"}
{"smiles": "CCCCn1c(N)c(-c2nc3ccccc3o2)c2c([N+](=O)[O-])nn(CC)c(=O)c21", "outcome": "inactive"}
{"smiles": "CCOCC(=O)Nc1ccc(C)c(Cl)c1", "outcome": "inactive"}
{"smiles": "CSC1=N/C(=C\\c2ccc(Br)o2)C(=O)S1", "outcome": "inactive"}
{"smiles": "Cc1ccc(-c2nnc(C)c(N3CCCC3)n2)cc1", "outcome": "inactive"}
{"smiles": "O=C(CN1CCN(c2ccccc2O)CC1)Nc1ccc2c(c1)CCC2", "outcome": "inactive"}
{"smiles": "CCOc1ccc(OCCSc2ccc(S(=O)(=O)N3CCN(C)CC3)cn2)cc1", "outcome": "inactive"}
{"smiles": "CC(C)c1ccc(OCC(=O)NCc2ccccc2)cc1", "outcome": "inactive"}
{"smiles": "Cc1cc2cc(CNC(=O)COc3ccccc3)ccc2n1C", "outcome": "inactive"}
{"smiles": "Cc1nonc1C(=O)N/N=C/c1ccc([N+](=O)[O-])o1", "outcome": "inactive"}
{"smiles": "Cc1cc(C(=O)N/N=C/C=C/c2ccccc2)c(C)o1", "outcome": "inactive"}
{"smiles": "Cc1cccc(NC(=O)c2cc3ccccc3o2)c1", "outcome": "inactive"}
{"smiles": "COc1ccc(NC(=O)c2cc3ccccc3o2)cc1", "outcome": "inactive"}
{"smiles": "NC(=O)COC(=O)c1sc2ccccc2c1Cl", "outcome": "inactive"}
{"smiles": "O=C(Nc1ccc(Cl)c(Cl)c1)O/N=C/c1ccncc1", "outcome": "inactive"}
{"smiles": "O=C(NC1CC2CCC1C2)C1COc2ccccc2O1", "note": "(stereo unspecified)", "outcome": "inactive"}
{"smiles": "O=C(NCc1ccccc1)c1cc2ccccc2oc1=O", "outcome": "inactive"}
{"smiles": "O=C(NCCc1cccc(Cl)c1)c1cc2ccccc2oc1=O", "outcome": "inactive"}
{"smiles": "O=C(O)c1ccc(-n2nc(C(F)(F)F)c3c2CCCC3)cc1", "outcome": "inactive"}
{"smiles": "O=C(COc1ccc2ccccc2c1)Nc1ccncc1", "outcome": "inactive"}
{"smiles": "S=c1[nH]cnc2sc(-c3ccccc3)cc12", "outcome": "inactive"}
{"smiles": "CCOC(=O)c1csc(COc2ccccc2Cl)n1", "outcome": "inactive"}
{"smiles": "Clc1ccccc1OCc1nnc(-c2ccccc2)o1", "outcome": "inactive"}
{"smiles": "CCn1c(-c2ccco2)nc2ccccc21", "outcome": "inactive"}
{"smiles": "COc1cccc(COC(=O)CCNC(=O)c2ccc(Br)cc2)c1OC", "outcome": "inactive"}
{"smiles": "CC(=O)c1ccc(NC(=O)C(Cc2ccccc2)n2cccc2)cc1", "note": "(stereo unspecified)", "outcome": "inactive"}
{"smiles": "Cc1cc(NC(=O)COc2ccccc2)ccc1Cl", "outcome": "inactive"}
{"smiles": "O=C(NC1CCCC1)c1cc(-c2cccs2)on1", "outcome": "inactive"}
{"smiles": "O=C(Nc1nnc(C2=COCCO2)o1)c1ccc(Cc2ccccc2)cc1", "outcome": "inactive"}
{"smiles": "Cc1ccsc1C(=O)OCC(=O)Nc1nnc(-c2ccccc2)o1", "outcome": "inactive"}
{"smiles": "CCOc1cc(-c2nnc(NC(=O)c3ccco3)o2)cc(OCC)c1OCC", "outcome": "inactive"}
{"smiles": "Cc1cc(C)c(OCC(=O)Nc2nnc(-c3ccco3)o2)c(C)c1", "outcome": "inactive"}
{"smiles": "CCc1ccc(NC(=O)CCc2ccc(C)o2)cc1", "outcome": "inactive"}
{"smiles": "C=CCn1c(O)c(C(C)=Nc2ccc(C(=O)OCC)cc2)c(=O)[nH]c1=O", "outcome": "inactive"}
{"smiles": "Oc1ccc2cc(Br)ccc2c1CN1CCCC1", "outcome": "inactive"}
{"smiles": "Cc1ccc(S(=O)(=O)NCC(=O)OCCOc2cccc(Cl)c2)cc1", "outcome": "inactive"}
{"smiles": "O=C(Nc1nnc(-c2ccccc2Cl)o1)c1ccco1", "outcome": "inactive"}
{"smiles": "O=C(Nc1nnc(-c2ccccc2Cl)o1)c1cccnc1", "outcome": "inactive"}
{"smiles": "CC(C)OC(=O)c1cc(C(=O)c2cc(Cl)ccc2O)coc1=N", "outcome": "inactive"}
{"smiles": "COc1c[nH]n(C2CCCCC2)c(=O)c1=O", "outcome": "inactive"}
{"smiles": "Cc1ccc(N=N/C(=C\\O)C(=O)c2ccncc2)cc1", "outcome": "inactive"}
{"smiles": "O=C(NNC1CC(=O)N(c2ccccc2)C1=O)c1ccco1", "note": "(stereo unspecified)", "outcome": "inactive"}
{"smiles": "NC(=O)N/N=C/c1ccccc1OC(=O)c1cc2ccccc2oc1=O", "outcome": "inactive"}
{"smiles": "Cc1ccc(C(=O)N2N=C(CC(C)C)CC2(O)C(F)(F)F)o1", "note": "(stereo unspecified)", "outcome": "inactive"}
{"smiles": "Cn1nnc(NC(=O)COc2ccc(C3CCCCC3)cc2)n1", "outcome": "inactive"}
{"smiles": "Cc1cc(O)c(-c2cc(O)c(C)cc2O)cc1O", "outcome": "inactive"}
{"smiles": "COc1ccc(-c2nnc(NC(=O)C3=COCCO3)o2)cc1", "outcome": "inactive"}
{"smiles": "COc1ccc(-c2nnc(SCC(C)C)o2)cc1", "outcome": "inactive"}
{"smiles": "Cc1ccn2nc(S(=O)(=O)Nc3c(F)cccc3F)nc2n1", "outcome": "inactive"}
{"smiles": "CC(=O)Nc1ccc(NC(=O)c2cc([N+](=O)[O-])cc([N+](=O)[O-])c2)cc1", "outcome": "inactive"}
{"smiles": "COc1cccc(NC(=O)c2ccc(-c3ccc([N+](=O)[O-])cc3)o2)c1", "outcome": "inactive"}
{"smiles": "COc1ccc(CNC(=O)c2cc3cccc(O)c3oc2=N)cc1", "outcome": "inactive"}
{"smiles": "CCOC(=O)COc1ccc2c(=O)c(-c3ccccc3OC)coc2c1", "outcome": "inactive"}
{"smiles": "COC(=O)COc1ccc(-c2nn(C)c(=O)c3ccccc23)cc1", "outcome": "inactive"}
{"smiles": "O=C(CNC(=O)c1ccco1)OCc1ccc(C(=O)Oc2ccccc2)cc1", "outcome": "inactive"}
{"smiles": "CCOC(=O)CC(=O)Nc1ccc(C(=O)OCC)cc1", "outcome": "inactive"}
{"smiles": "CCOC(=O)c1ccc(NC2OC(=O)c3ccccc32)cc1", "note": "(stereo unspecified)", "outcome": "inactive"}
{"smiles": "c1ccc(C2=Nc3ccccc3OC2)cc1", "outcome": "inactive"}
{"smiles": "C/C(=N\\Nc1ccc(Cl)cc1)c1ccccn1", "outcome": "inactive"}
{"smiles": "O=C(N/N=C/c1ccccn1)c1ccccc1", "outcome": "inactive"}
{"smiles": "CC(C)c1ccc(/C=N/NC(=O)c2ccccn2)cc1", "outcome": "inactive"}
{"smiles": "O=C(N/N=C/c1ccccn1)c1cccc(S(=O)(=O)Nc2ccccc2Cl)c1", "outcome": "inactive"}
{"smiles": "COc1cc(/C=N/NC(=O)c2ccccn2)ccc1OC(=O)c1cccs1", "outcome": "inactive"}
{"smiles": "O=C(CCc1c[nH]c2ccccc12)Nc1ncccc1O", "outcome": "inactive"}
{"smiles": "Cc1ccnc(NC(=O)CCc2c[nH]c3ccccc23)c1", "outcome": "inactive"}
